In all, about 260,000 compounds went through this assay and about 1,500 (0.58%) were called active. Not shown: some 5% with an inconclusive outcome. Not all results are given here. Potency and affinity values are given separately. Values without a mark were called inactive.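 The calls were made as follows: active = inhibition above a set limit at one or more doses, reproduced on every date tested; inconclusive = results disagree between test dates, or hit never tested in dose response; inactive = the rest.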

This test has as its target Virion infectivity factor (Human immunodeficiency virus type 1 group M subtype B (isolate BH10)) + Virion infectivity factor (Human immunodeficiency virus type 1 group M subtype B (isolate BRU/LAI)) + Virion infectivity factor (Human immunodeficiency virus type 1 group M subtype B (isolate PCV12)) + Virion infectivity factor (Human immunodeficiency virus type 1 group M subtype B (isolate HXB2)) + DNA dC->dU-editing enzyme APOBEC-3G (Homo sapiens) (UniProt P69720+P69721+P69722+P69723+Q9HC16). The experiment in a line: HIV-1 Vif–A3G interaction blockers – biochemical, TR-FRET, GST-Vif 1-94, biotin-A3G peptide, dose response retest, primary screen (AID 1117319).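 Also: Vif residues 1-94 fused to GST binding biotinylated APOBEC3G peptide 110-148; 0% = full assay without inhibitor and 100% = GST in place of GST-Vif.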 The note with it: TR-FRET GST-Vif / biotin-A3G peptide binding; hits give high values. A general note: TR-FRET usually uses a lanthanide donor and a delayed reading to cut background.
The inhibition is the drop in the measured response relative to a control, in per cent. Turning to `CCN(CC)CCN1C(=O)c2ccccc2NC1c1ccc(C)cc1` (configuration not stated), the inhibition is 0.09%. The result for `CCN(CC)CCN1C(=O)c2ccccc2NC1c1ccc(F)cc1` (configuration not stated) reads 1.63%.

Consider `CC/C(C)=N/Nc1ccc(S(=O)(=O)N2CCCC2)cc1[N+](=O)[O-]`, for which the inhibition was 0.9%. Turning to `CC1CCCN(C(=O)c2ccc(CNc3c(N4CCCCC4)c(=O)c3=O)cc2)C1` (configuration not stated), the inhibition is 4.47%. Turning to `CC1CCN(C(=O)c2ccc(CNc3c(N4CCCC4)c(=O)c3=O)cc2)CC1`, the inhibition was 5.36%. As for `Cn1c(N)c(C(=O)COC(=O)C2CCCC2)c(=O)n(C)c1=O`, the inhibition is 0.6%. As to `Cn1c(N)c(C(=O)COC(=O)C2CCC(C(C)(C)C)CC2)c(=O)n(C)c1=O` (configuration not stated), the inhibition is 15.1%.

Take `COc1ccc(S(=O)(=O)N2CCC3(CC2)CC(=O)c2ccccc2O3)cc1OC`: the inhibition was 5.1%. The result for `C=CCN1C(=O)S/C(=C\c2ccc(N3CCOCC3)cc2C)C1=O` reads -1.96%; that for `CCN1C(=O)S/C(=C\c2ccc(N3CCOCC3)cc2C)C1=O`, 15.3%. In the case of `Cc1cc(=O)oc2c(CN3CCN(C)CC3)c(O)c(Cl)cc12`, the inhibition is -0.71%. For `COc1ccccc1NC(=S)NN1CCN(C)CC1`, the inhibition is -0.89%. Regarding `Nc1ccc(C(=O)Nc2ccc3nc(-c4cccnc4)[nH]c3c2)cc1`, the inhibition was 1.2%. Under `O=C(Nc1ccc2ccccc2c1)c1cccnc1` stands -0.18%; under `CC/C(=N\NC(=O)CSc1ncccn1)c1ccc2c(c1)OCCO2`, 4.58%; under `COc1ccc(-n2c(Cc3cc(=O)[nH]c(=O)[nH]3)nnc2SCC(=O)NC2CCCC2)cc1`, 2.26%.

On to `COc1ccc2cc(CN(Cc3ccco3)C(=S)NCC3CCCO3)c(=O)[nH]c2c1` (configuration not stated), for which the inhibition is -22.6%. The result for `CC(=O)Nc1ccc(S(=O)(=O)N2CCc3ccccc3C2)cc1` reads 21.6%. `NS(=O)(=O)c1ccc(N=Nc2c(O)c(C(=O)O)cc3ccccc23)cc1`: the inhibition is 24.6%. For the molecule `O=C(O)Cc1ccc(N=Cc2c(O)ccc3ccccc23)cc1`, the inhibition is 5.87%. Under `Cn1cnnc1SCC(=O)Nc1ccccc1C(=O)NC1CCCC1` stands 7.03%; under `CC(=O)Nc1cccc(C(=O)NCC2(N3CCCCC3)CCCCC2)c1`, 3.75%; under `COc1ccc(Oc2ccc(C(F)(F)F)cc2NC(=O)c2ccc(OC)cc2)cc1`, -13.5%. For the molecule `CC(=O)c1cnc(N(C)C)s1`, the inhibition is -3.71%.

Take `CN1CCN(C2=C(Cl)C(=O)N(C3CCCCC3)C2=O)CC1`: the inhibition was 20.6%.

For `Cc1ccccc1N1C(=O)C(Cl)=C(N2CCCCCC2)C1=O`, the inhibition is 4.9%. For the molecule `O=Cc1cnc(N2CCCCC2)s1`, the inhibition is -7.46%. `Clc1cccc2sc(N3CCCCC3)nc12`: the inhibition was 0.64%. Under `CN1CCN(c2ncc(CN3C(=O)c4ccccc4C3=O)s2)CC1` stands 1.36%. For the molecule `O=C(CN1CCc2ccccc21)NN1CC(=O)N(c2ccccc2)CC1=O`, the inhibition is 1.28%. With `CCOC(=O)c1ccc(NCc2ccncc2)cc1`, the inhibition is -1.73%.

Regarding `COC(CN1CCc2c(C)nc3c(C#N)cnn3c21)OC`, the inhibition was 1.49%.

`CN(C)S(=O)(=O)c1cc(NC(=O)[C@H](Cc2ccccc2)N2C(=O)c3ccccc3C2=O)ccc1Cl`: the inhibition is 15.5%. Under `NC(=O)c1sc2nc(-c3ccco3)ccc2c1N` stands 25.6%; under `Nc1c(C(=O)Nc2ccc(Br)cc2)sc2nc(-c3ccco3)ccc12`, 4.88%; under `N#Cc1ccc(CSc2nnc(-c3ccccc3)n2Cc2ccco2)cc1`, 3.24%. Turning to `Cc1ccc(-c2nnc(SCc3ccc(C#N)cc3)n2Cc2ccco2)cc1`, the inhibition was 21.2%.

As for `COc1cccc(C(=O)OC(C)CN2CCCC2)c1` (configuration not stated), the inhibition is 2.26%. The result for `COc1ccc(CCC(=O)N2CCN(S(=O)(=O)c3ccc4ccccc4c3)CC2)cc1` reads -2.65%. Consider `O=C1c2ccccc2C(O)(c2ccccc2)N1C1CC1` (configuration not stated), for which the inhibition was 18.6%. In the case of `COc1cc(C(=O)OCCCN2CCOCC2)ccc1O`, the inhibition was 5.32%. On to `COc1cc(C(=O)OCCN2CCOCC2)ccc1O`, for which the inhibition is 6.52%.

`CCNc1nc(SC(C)C(=O)OC)nc(N2CCOCC2)n1` (configuration not stated): the inhibition is 2.4%. On to `COc1ccc(N2CS(=O)(=O)/C(=C/N(C)C)C2=O)cc1`, for which the inhibition was 9.06%. Turning to `COCCCNC(=S)Nc1ccc2nc3n(c(=O)c2c1)CCCCC3`, the inhibition is -4.36%. Under `CCn1c(O)c(C=NC2CCCC2)sc1=S` stands 5.46%; under `Oc1ccc(C=NC2CCCCC2)c(O)c1`, 21.7%.

In the case of `CCOC(=O)N1CCC(N2CC34C=CC(O3)C(C(=O)Nc3ccc(F)cc3)C4C2=O)CC1` (configuration not stated), the inhibition was 5.89%. In the case of `Cc1ccc(N2C(=O)Nc3cc(Cl)c(Cl)cc3N2O)cc1Cl`, the inhibition is 4.32%. For the molecule `CCN1CCN(CC(=O)Nc2cc(S(=O)(=O)N3CCCCC3)ccc2Cl)CC1`, the inhibition was -1.15%. With `CC(C)(C)n1nnnc1C(c1ccc2ncccc2c1)N1CCC(O)CC1` (configuration not stated), the inhibition is -3.23%. As for `CN(C)N1C(N)=C(C#N)C(c2cccc([N+](=O)[O-])c2)C2=C1CC(C)(C)CC2=O` (configuration not stated), the inhibition is -5.57%. The result for `COc1ccc(C)c2sc(N(CCCN(C)C)C(=O)c3ccc(S(=O)(=O)N(C)C)cc3)nc12` reads -2.34%; that for `CCn1c2ccccc2c2cc(NC(=O)c3cccc([N+](=O)[O-])c3C)ccc21`, -6.86%; that for `CCn1c2ccccc2c2cc(NC(=O)c3ccc(C)c([N+](=O)[O-])c3)ccc21`, 8.31%.

Turning to `C=CCCCN(Cc1ccccc1)S(=O)(=O)c1ccccc1Br`, the inhibition was -1.22%.

Turning to `COC(=O)c1cccc(-n2cnnn2)c1`, the inhibition was 22.2%. The result for `COc1ccc(C(=O)COC(=O)c2cccc(-n3cnnn3)c2)c(OC)c1` reads 3.56%; that for `CCOC(=O)c1cc(-c2ccc(OC)cc2F)nc2c1c(C)nn2CCC#N`, 15.4%.

`CC1=C(C(=O)OCc2ccccc2)C(c2cccs2)N2C(=O)CCSC2=N1` (configuration not stated): the inhibition is -5.63%. On to `CCOC(=O)CCn1cnc2ccc([N+](=O)[O-])cc2c1=O`, for which the inhibition was 10.2%.

Turning to `Cc1ccc(-c2ccc(=O)n(CCC(=O)N3CCN(c4cccc(C)c4)C(C)C3)n2)cc1` (configuration not stated), the inhibition was 1.97%.

Source of the values: PubChem BioAssay AID1117319 (Southern Research Institute, 2015).
